A549 tox: A549 cytotoxicity, counter-screen for Nrf2 inhibitors; Potency, µM (series often up to 46 µM), without a hit: top-dose activity change, negative = cytotoxicity, hits mostly inhibitors; 390,000 tested, 0.16% active; A549 ARE-Fluc cells, CellTiter-Fluor viability, 18-24 h; also: % is scaled to controls: 0 for no effect and ±100 for the full control effect
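A549 ARE_Fluc cells in 5% FBS OPTI-MEM were exposed to compounds in concentration-response for 18-24 h at 37 deg C. Viability was read by CellTiter-Fluor fluorescence (Ex 405/Em 525) after 30 min, before the luciferase read.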
TrxR1 substrate: is turned over as a substrate by rat TrxR1; O89049; purified TrxR1 substrate turnover, NADPH consumption readout; Potency, µM (top dose mostly 114 µM), without a hit: at the top dose activity change, negative = substrate turnover; 390,000 tested, 0.01% active; also: % is scaled to controls: 0 for no effect and ±100 for the full control effect; nearly all actives have a fitted effect of over 50% in size
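Rat TrxR1, dispensed at 90 nM, was prereduced with 400 uM NADPH (final) for 5 min at ~22 deg C, then incubated with compound 15 min before 400 uM selenite. A first-read NADPH fluorescence drop versus no-compound background flagged substrates.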
TrxR1 inh: rat TrxR1 inhibition; recombinant rTrxR1, NADPH fluorescence consumption, selenite substrate; AID 588453; 390,000 tested, 1% active; Potency, µM (doses to about 114 µM), for inactives: top-dose activity change, negative = inhibition, usual class: inhibitors; also: % is scaled to controls: 0 for no effect and ±100 for the full control effect; nearly all actives have a fitted effect of over 65% in size
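Rat TrxR1 (90 nM in the dispensed reagent) was pre-reduced with 400 uM NADPH for 5 min at room temperature, then incubated with compound for 15 min. After 400 uM selenite was added, NADPH fluorescence (Ex 340/Em 450 nm) was followed for 8 min.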
GALK inhibitor: blocks human galactokinase activity; P51570; Purified GALK, Kinase-Glo residual ATP luminescence; Potency, µM (top dose mostly 57.5 µM), for the others: top-dose activity change, negative = inhibition, hits mostly inhibitors; 270,000 tested, 0.007% active; also: % is scaled to controls: 0 for no effect and ±100 for the full control effect
Target sequence (P51570 whole entry, looked up): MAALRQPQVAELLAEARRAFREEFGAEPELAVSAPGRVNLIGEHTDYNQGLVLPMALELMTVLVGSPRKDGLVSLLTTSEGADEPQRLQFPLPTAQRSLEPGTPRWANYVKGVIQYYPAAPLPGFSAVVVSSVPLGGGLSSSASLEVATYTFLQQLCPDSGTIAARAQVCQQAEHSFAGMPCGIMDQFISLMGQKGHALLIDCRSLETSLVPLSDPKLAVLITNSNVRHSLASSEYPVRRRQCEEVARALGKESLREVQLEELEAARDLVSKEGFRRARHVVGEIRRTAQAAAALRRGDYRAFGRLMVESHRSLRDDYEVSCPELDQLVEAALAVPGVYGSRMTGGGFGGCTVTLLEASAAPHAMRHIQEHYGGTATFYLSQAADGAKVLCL
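The enzyme phosphorylates galactose (100 uM) using ATP (35 uM); inhibition is detected as higher residual ATP, quantified by bioluminescence after 1 h reaction at room temperature, pH 8.0.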
Nrf2 inh: inhibitors of Nrf2 signaling | A549 ARE-Fluc reporter, luciferase luminescence, 18-24 h | Potency, µM (series often up to 46 µM), inactives show at the top dose activity change, negative = inhibition, actives largely listed as inhibitors | 360,000 tested, 2.1% active | AID 504444; also: % is scaled to controls: 0 for no effect and ±100 for the full control effect; nearly all actives have a fitted effect of over 60% in size
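Nrf2 activity is the BugLite luminescence, read 15 min after reagent at room temperature, following CellTiter-Fluor cytotoxicity readout (30 min, 37C). Compound titrations were applied for 18-24 h to 5000 A549 ARE_Fluc cells/well in 5% FBS OPTI-MEM.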
Nrf2 ARE act: activators of Nrf2 (ARE) signaling | AID 624171 | AREc32 ARE-luciferase reporter (MCF7-derived line), luminescence, 24 h | 410,000 tested, 0.31% active | Potency, µM (doses to about 46.1 µM), for inactives: top-dose activation, hits mostly activators; also: % of control where 0% means no effect; nearly all actives have a fitted effect of over 65% in size
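For detection, Steady-Glo was added and plates sat 30 min at RT; before that, AREc32_Fluc cells grown overnight in OPTI-MEM/5% FBS had been treated with 23 nL compound for 24 hr at 37 deg C.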
* hit, by the source's call; ? = inconclusive; · = no result given; [ ] = dose if it differs, or a comment. Shown are actives, neighbours in structure and some others; about 3% of the full set was active somewhere. Calls follow the shape of the dose curve; as a rule, active = well fitted curve in the direction sought with a large enough effect; inconclusive = small, poorly fitted or top-dose-only effect, or another doubt; inactive = no such curve, though single readings can be large; an effect the other way counts as inactive or inconclusive. Potency is read from the fitted curve at half-maximal effect.

SMILES	A549 tox	TrxR1 substrate	TrxR1 inh	GALK inhibitor	Nrf2 inh	Nrf2 ARE act
COc1ccc(NC(=S)NC(NC(=O)CCl)C(Cl)(Cl)Cl)c([N+](=O)[O-])c1 (stereo not given)	4%	1%	10µM*	0%	5%	?
CN1C(=O)CC(Nc2cccc3cccc(N)c23)C1=O (stereo not given)	-8%	1%	45µM*	-2%	-27%	?
CC(/C=C/c1ccco1)=N\NC(=O)C(O)c1ccccc1 (stereo not given)	-1%	-13%	18µM*	1%	-7%	?
Cc1ccc(S(=O)(=O)Nc2ccc(C(=O)N3CCCC3)cc2)cc1	-1%	-2%	-1%	-2%	0%	0%
O=C(Nc1ccc(F)cc1)c1cccc(N2C(=O)C3C4C=CC(C4)C3C2=O)c1 (stereo not given)	-6%	0%	13%	-5%	-21%	0%
CCN1CCN(c2oc(/C=C/c3ccccc3OC)nc2C#N)CC1	1%	270%	48%	·	-1%	7%
Cc1ccc(S(=O)(=O)Cc2ccc(C(=O)O)o2)cc1	7%	0%	25µM*	1%	13%	-1%
COc1ccc(NC(=O)C(C)n2nnc3sc(-c4ccccc4)cc3c2=O)cc1Cl (stereo not given)	1%	-3%	22%	·	13%	13%
O=C(CSc1ncnc2scc(-c3ccccc3)c12)N1CCN(c2ccccc2F)CC1	12%	6%	17%	2%	?	-1%
COc1cc(N(C)C)ccc1/C=C/c1ccnc2ccccc12	·	-1%	10%	·	·	·
CN(C)Cc1c(C(=O)N/N=C/c2cccc(OCc3c(F)cccc3Cl)c2)nnn1-c1nonc1N	0%	9%	28%	-7%	3.7µM*	0%
CC12CCC(=O)C=C1CCC1C2CCC2(C)C1CCC2(O)C(=O)CO (stereo not given)	-15%	6%	29%	·	?	0%
CC(=O)c1ccc(NC(=O)Cn2c(=O)nc(-c3ccccc3)c3cc(Cl)ccc32)cc1	-15%	-3%[57.1 µM]	11%[57.1 µM]	·	·	0%
COc1ccc(CNC(=O)C(c2ccncc2)N(C(=O)Cc2cccs2)c2ccccc2)cc1 (stereo not given)	-1%	8%[57.1 µM]	9%[57.1 µM]	1%	2%	0%
Cc1cccc(C)c1Nc1c(-c2ccc(Cl)s2)nc2ncccn12	-4%	-7%	0%	·	?	2%
COc1ccc(-c2nnc(SCC(=O)N3CCc4ccccc43)o2)cc1OC	0%	-5%	6%	·	1%	0%
CCCn1c(SCC(=O)Nc2nnc(CC)s2)nc2c1c(=O)n(C)c(=O)n2C	·	·	·	-7%	·	·
Cc1ccc(-c2noc(CSc3nnc(Cc4ccccc4)n3-c3cccc(C)c3)n2)cc1	?	-5%	17%	-5%	26µM*	0%
COc1ccc(-c2nn3c(-c4cc(C)[nH]n4)nnc3s2)cc1	0%	0%	13%	·	-15%	·
N#Cc1ccccc1NC(=O)c1ccccc1OCC(=O)NCc1ccco1	10%	15%	-13%	0%	0%	11µM*
O=[N+]([O-])c1c(Nc2ccc(O)cc2)cc(Cl)c2nonc12	?	3%[57.1 µM]	?	-6%	2%	-4%
Cc1ccc(CNC(=O)C(=O)Nc2c3c(nn2-c2ccc(F)cc2)CSC3)cc1	-14%	5%[57.1 µM]	7%[57.1 µM]	·	·	-1%
C(=C\c1nc(-c2ccccc2)no1)/c1ccccc1	-2%	3%	12%	3%	?	14µM*
Cc1ccc(-c2nc(-c3ccccn3)no2)cc1	-1%	7%[57.1 µM]	6%[57.1 µM]	14%	2.1µM*	-2%
